According to PubChem BioAssay (EPA / NIEHS):
Several values for one entry are separate records, joined by “and”; a condition that tells them apart may be missing. Identical values can stand only once. The source holds several records for some structures; these can differ, active in one and inactive in another. Activity calls are given as the source filed them. How the source made its calls: active means hit-call score of the fitted dose curve at least 0.9, where 1 is the maximum; inactive means score below 0.9.

Read-out: not listed separately
Assay: BSK_IMphg_SRB: Viability Assessment in the BioMAP Diversity Plus: IMphg Assay (AID 2284292);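 further: measured one day after compound addition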
Conditions: primary human endothelial cells with macrophages
Outline: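 Human venular endothelial cells with macrophages, 24 h after chemical dosing; total protein by 0.1% SRB staining after 10% TCA fixation, read at 560 nm. Positive-direction fitting versus DMSO baseline.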

Q: For O=S(=O)(OCC(F)F)C(F)(F)F, which outcome is on record?
A: inactive

Q: For O=S(=O)(O)C(F)(F)C(F)(F)C(F)(F)C(F)(F)C(F)(F)C(F)(F)C(F)(F)F, which outcome is on record?
A: inactive

Q: For OCC(F)(F)C(F)(F)C(F)(F)C(F)(F)C(F)(F)C(F)(F)F, which outcome is on record?
A: inactive

Q: For C=CC(=O)OCC(F)(F)C(F)(F)C(F)(F)C(F)(F)COC(=O)C=C, which outcome is on record?
A: inactive

Q: With O=C(O)C(F)(F)C(F)(F)C(F)(F)C(F)(F)C(F)(F)C(F)(F)C(F)(F)C(F)(F)C(F)(F)C(F)F as the compound, how does the AC50 read?
A: 55.7 µM (active) and 50.4 µM (active)

Q: For C=C(C)C(=O)OCC(F)(F)C(F)(F)C(F)(F)F, which outcome is on record?
A: inactive

Q: With FC(F)(F)C(F)(F)CNCC(F)(F)C(F)(F)F as the compound, how does the outcome read?
A: inactive

Q: With COC(=O)CCC(F)(F)C(F)(F)C(F)(F)C(F)(F)F as the compound, how does the outcome read?
A: inactive

Q: With CC(C)(C)C(=O)CC(=O)C(F)(F)C(F)(F)C(F)(F)F as the compound, how does the outcome read?
A: inactive

Q: For O=C(O)C(F)(F)C(F)(F)C(F)(F)C(F)(F)C(F)(F)C(F)(F)C(F)(F)C(F)(F)Cl, which AC50 is on record?
A: 56.6 µM (active) and 47.9 µM (active)

Q: For OCC(F)(F)C(F)(F)C(F)(F)C(F)(F)C(F)(F)C(F)F, which outcome is on record?
A: inactive

Read-out: Macrophage colony-stimulating factor (MCSF), CSF1 (gene 1435)
Assay: BSK_IMphg_MCSF: BioMAP Diversity Plus: IMphg Assay for Macrophage colony-stimulating factor (MCSF) Biomarker Activity (AID 2284293)
Conditions: primary human endothelial cells with macrophages
Outline: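 Co-culture of human venular endothelial cells and macrophages, 24 hours of chemical exposure. M-CSF quantified by ELISA, with parallel SRB total-protein staining for cytotoxicity; activity fitted relative to DMSO.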

Q: For O=C(O)C(F)(OC(F)(F)C(F)(OC(F)(F)C(F)(OC(F)(F)C(F)(F)C(F)(F)F)C(F)(F)F)C(F)(F)F)C(F)(F)F (centres undefined), which outcome is on record?
A: inactive

Q: With FC(F)(F)C(F)(F)C(F)(F)C(F)(F)C(F)(F)C(F)(F)CCS as the compound, how does the outcome read?
A: inactive

Q: For C=C(C)C(=O)OCC(F)(F)C(F)(F)C(F)(F)C(F)(F)C(F)(F)C(F)(F)C(F)(F)F, which outcome is on record?
A: inactive

Q: With FC(F)(F)C(F)(F)C(F)(F)C(F)(F)CCI as the compound, how does the outcome read?
A: inactive

Q: Which outcome does the source give for O=C(O)C(F)(F)C(F)(F)C(F)(F)F here?
A: inactive

Q: For N=C(N)C(F)(F)C(F)(F)C(F)(F)C(F)(F)C(F)(F)C(F)(F)C(F)(F)F, which outcome is on record?
A: inactive

Q: Which outcome does the source give for O=C(O)C(F)(OC(F)(F)C(F)(OC(F)(F)C(F)(F)C(F)(F)F)C(F)(F)F)C(F)(F)F (centres undefined) here?
A: inactive

Q: With O=C(O)C(F)(F)C(F)(F)C(F)(F)C(F)(F)C(F)(F)C(F)(F)C(F)(F)C(F)(F)C(F)(F)C(F)(F)C(F)(F)C(F)(F)C(F)(F)F as the compound, how does the outcome read?
A: inactive

Q: For FC(F)(F)C(F)(F)C(F)(F)N(C(F)(F)C(F)(F)C(F)(F)F)C(F)(F)C(F)(F)C(F)(F)F, which outcome is on record?
A: inactive

Q: For O=C(O)C=C(C(F)(F)F)C(F)(F)F, which outcome is on record?
A: inactive

Q: With O=C(O)C(F)(F)C(F)(F)F as the compound, how does the outcome read?
A: inactive

Q: What does the source list for FC(F)(I)C(F)(F)C(F)(F)C(F)(F)I?
A: AC50: 30 µM (active) and 19.6 µM (active); outcome: inactive

Q: Which outcome does the source give for OCC(F)(F)C(F)(F)C(F)(F)F here?
A: inactive

Q: Which outcome does the source give for FC(F)(F)C(F)(F)C(F)(F)C(F)(F)C(F)(F)C(F)(F)C(F)(F)Br here?
A: inactive

Q: Which outcome does the source give for OCC(F)(F)C(F)(F)C(F)(F)C(F)F here?
A: inactive

Q: Which results are given for OCCCC(F)(F)C(F)(F)C(F)(F)C(F)(F)C(F)(F)C(F)(F)C(F)(F)F?
A: AC50: 45.8 µM (active); outcome: inactive

Q: Which outcome does the source give for O=S(=O)(OCC(F)F)C(F)(F)F here?
A: inactive

Q: With O=S(=O)(O)C(F)(F)C(F)(F)C(F)(F)C(F)(F)C(F)(F)C(F)(F)C(F)(F)F as the compound, how does the outcome read?
A: inactive

Q: Which outcome does the source give for OCC(F)(F)C(F)(F)C(F)(F)C(F)(F)C(F)(F)C(F)(F)F here?
A: inactive

Q: For C=CC(=O)OCC(F)(F)C(F)(F)C(F)(F)C(F)(F)COC(=O)C=C, which outcome is on record?
A: inactive

Q: With O=C(O)C(F)(F)C(F)(F)C(F)(F)C(F)(F)C(F)(F)C(F)(F)C(F)(F)C(F)(F)C(F)(F)C(F)F as the compound, how does the outcome read?
A: inactive

Q: With C=C(C)C(=O)OCC(F)(F)C(F)(F)C(F)(F)F as the compound, how does the outcome read?
A: inactive

Q: With FC(F)(F)C(F)(F)CNCC(F)(F)C(F)(F)F as the compound, how does the outcome read?
A: inactive

Q: For COC(=O)CCC(F)(F)C(F)(F)C(F)(F)C(F)(F)F, which outcome is on record?
A: inactive

Q: Which outcome does the source give for CC(C)(C)C(=O)CC(=O)C(F)(F)C(F)(F)C(F)(F)F here?
A: inactive

Q: For O=C(O)C(F)(F)C(F)(F)C(F)(F)C(F)(F)C(F)(F)C(F)(F)C(F)(F)C(F)(F)Cl, which outcome is on record?
A: inactive

Q: For OCC(F)(F)C(F)(F)C(F)(F)C(F)(F)C(F)(F)C(F)F, which outcome is on record?
A: inactive

Read-out: Interleukin-10 (IL10), IL10 (gene 3586)
Assay: BSK_IMphg_IL10: BioMAP Diversity Plus: IMphg Assay for Interleukin-10 (IL10) Biomarker Activity (AID 2284294)
Conditions: primary human endothelial cells with macrophages
Outline: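 Human venular endothelial cells cocultured with macrophages, dosed 24 h; IL-10 measured by ELISA, activity relative to DMSO. Cytotoxicity assessed in parallel cultures by sulforhodamine B total-protein staining.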

Q: With FC(F)(F)C(F)(F)C(F)(F)C(F)(F)C(F)(F)C(F)(F)CCS as the compound, how does the AC50 read?
A: 2.49 µM (active)

Q: What about the outcome of the same compound?
A: inactive

Q: For N=C(N)C(F)(F)C(F)(F)C(F)(F)C(F)(F)C(F)(F)C(F)(F)C(F)(F)F, which outcome is on record?
A: inactive

Q: With O=C(O)C(F)(OC(F)(F)C(F)(OC(F)(F)C(F)(F)C(F)(F)F)C(F)(F)F)C(F)(F)F (centres undefined) as the compound, how does the outcome read?
A: inactive

Q: For O=C(O)C(F)(F)C(F)(F)C(F)(F)C(F)(F)C(F)(F)C(F)(F)C(F)(F)C(F)(F)C(F)(F)C(F)(F)C(F)(F)C(F)(F)C(F)(F)F, which outcome is on record?
A: inactive

Q: With OCC(F)(F)C(F)(F)C(F)(F)F as the compound, how does the outcome read?
A: inactive

Q: Which outcome does the source give for OCC(F)(F)C(F)(F)C(F)(F)C(F)(F)C(F)(F)C(F)(F)F here?
A: inactive

Q: Which AC50 does the source give for C=CC(=O)OCC(F)(F)C(F)(F)C(F)(F)C(F)(F)COC(=O)C=C here?
A: 24.4 µM (active) and 33.7 µM (active)

Q: Which outcome does the source give for CC(C)(C)C(=O)CC(=O)C(F)(F)C(F)(F)C(F)(F)F here?
A: inactive
